Screening data: PubChem BioAssay, National Center for Advancing Translational Sciences (NCATS)
DRD3 agonist – activates the human D3 dopamine receptor | P35462 | D3R DiscoveRx beta-arrestin cells, luminescence, 90 min | max activation, % | 410,000 compounds, 0.58% hits | AID 652048; in the data active means max activation above about 30%; further: 0% is about no effect
Target sequence (P35462 whole entry, looked up): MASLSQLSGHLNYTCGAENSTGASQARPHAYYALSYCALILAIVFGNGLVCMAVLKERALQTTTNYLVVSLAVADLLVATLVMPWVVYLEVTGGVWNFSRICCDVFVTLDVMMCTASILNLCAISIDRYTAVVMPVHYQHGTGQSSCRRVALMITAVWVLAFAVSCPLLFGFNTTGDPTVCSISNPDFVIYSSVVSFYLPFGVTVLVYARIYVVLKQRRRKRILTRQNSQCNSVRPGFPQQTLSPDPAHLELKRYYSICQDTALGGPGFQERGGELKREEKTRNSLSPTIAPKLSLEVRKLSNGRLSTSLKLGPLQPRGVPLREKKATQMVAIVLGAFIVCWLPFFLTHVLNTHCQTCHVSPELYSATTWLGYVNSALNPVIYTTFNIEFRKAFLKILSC
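Cells at 1500/well, incubated overnight, then treated with pinned compounds (dopamine as control) for 90 min at 37 degrees C. DiscoveRx reagent added for 30 - 60 minutes at room temperature; luminescence read.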
S2 tox – cell viability loss in ATXN counter-screen | S2 cells (HEK-293 line with an ATXN2-luciferase reporter) viability, CellTiter-Fluor protease fluorescence, 24 h | Potency, µM (series often up to 56.7 µM), usual class: cytotoxic | 400,000 compounds, 0.49% hits | AID 651635; further: potency means the concentration at half of the fitted maximal effect; nearly all actives have a fitted effect of over 40% in size
IL1B secr inh – inflammasome signaling inhibition, IL-1 beta readout; THP-1 LPS/ATP IL-1B secretion, AlphaLISA, 16 h; hits give low values; activity change, % at 57.5 µM; 360,000 compounds, 4.7% hits; AID 743279; in the data active means activity change below about -50%; inconclusive means mostly about -30% to -49%; further: on the % scale 0 is the no-effect control and ±100 the full control effect
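Secreted IL-1B measured by AlphaLISA bead assay after 16 h compound exposure of THP-1 cells; compounds (final up to 57.5 uM) added 1 h before LPS (250 ng/mL) and ATP (1.25 mM) stimulation; lower signal means less secretion.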
Integrin act MD – integrin-mediated muscular dystrophy alleviation activation. alpha7betagal myoblasts, beta-gal FDG fluorescence, 48 h. Potency, µM (highest dose often 38.3 µM), inactives show top-dose activation, hits mostly activators. 350,000 compounds, 0.064% hits. AID 624291;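 further: potency means the concentration at half of the fitted maximal effect; 100% = response of the positive control SU9516; nearly all actives have a fitted effect of over 60% in size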
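Alpha7betagal+/- myoblasts (passage 13) were plated 16-24 hr, then exposed to compounds (1:260 dilution of DMSO stock) for 48 hours at 37C. After MPER lysis, β-galactosidase reporter activity was read as FDG fluorescence (ex 480/em 540) after 30 minutes.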
ATXN2 expr inh – inhibitors of ATXN2 expression; HEK-293 ATXN2-luciferase reporter, luminescence, 24 h; Potency, µM (doses to about 57 µM), without a hit: at the top dose activity change, negative = inhibition, usual class: inhibitors; 360,000 compounds, 0.72% hits; AID 1745845; further: potency means the concentration at half of the fitted maximal effect; on the % scale 0 is the no-effect control and ±100 the full control effect; nearly all actives have a fitted effect of over 55% in size
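qHTS (up to 57 uM final) was run with 24 h compound exposure of reporter cells at 37 °C. Each well was multiplexed: SteadyGlo luminescence measured ATXN2-luciferase expression after a fluorogenic Gly-Phe-AFC viability readout (25 uM final).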
D3 antag – blocks the human D3 dopamine receptor. 360,000 compounds, 2.5% hits. P35462. max response, negative = inhibition, %. D3R cells, DiscoveRx beta-arrestin luminescence, antagonist mode; hits give low values; in the data active means max response below about -50%; inconclusive means no clear call, values can overlap the other calls; further: on the % scale 0 is the no-effect control and ±100 the full control effect
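Cells expressing the human receptor were seeded at 1500 cells/well, incubated overnight at 37 degrees C in 5% CO2, then exposed to library compounds with dopamine controls for 90 minutes at 37 degrees C before luminescent detection.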
Starred values were filed as active, the others as inactive; i = inactive; ? = inconclusive; nt = no result shown; ! = not confirmed by another sample. The list is not random: actives were taken first. Their share in the collection is about 7%. Unless noted, the call rests on the fitted dose curve; in most records, active means well fitted curve in the direction sought with a large enough effect; inconclusive means small, poorly fitted or top-dose-only effect, or another doubt; inactive means no such curve, though single readings can be large; an effect the other way counts as inactive or inconclusive.

SMILES | DRD3 agonist | S2 tox | IL1B secr inh | Integrin act MD | ATXN2 expr inh | D3 antag
CCN(CC)C(=O)CN1C(=O)/C(=C/c2ccccc2)SC1=S | 1 | i | -62* | -22% | 9% | -14
CC(C)(C)c1ccc(C(=O)OCCN2CCCCC2)cc1 | -6 | i | 15 | 4% | nt | -20
CCOC(=O)c1cn(CC)c2cc(Cl)c([N+](=O)[O-])cc2c1=O | 3 | i | 4 | 7% | -7% | 0
COc1ccc(-c2nnc(SCc3ccccc3F)o2)cc1 | 6 | i | -7 | -16% | 79% | -11
CC1CN(C(=O)COc2ccc3ccccc3c2Br)CC(C)O1 (stereo not drawn) | -27 | i | ? | 17% | 4% | ?
OC(c1cc(-c2cccc(Cl)c2)nc2ccccc12)C1CCCCN1 (stereo not drawn) | 2 | ? | -101* | -28% | ? | -9
CCCCCCCCCCCCCCCC[N+](C)(C)CCl | -7 | ? | -92* | -55% | -16% | 3
CC(C)CNS(=O)(=O)c1cc(C(=O)N2CC(C)OC(C)C2)c(Cl)cc1Cl (stereo not drawn) | 5 | i | -1 | -14% | -9% | -55*
COc1cccc(C=Nc2cc(C)cc(C)c2)c1O | -1 | i | -17 | 8% | 6% | -17
CCc1ccccc1OCCCCN1CCCCC1 | -15 | i | 0 | -17% | -24% | -87*
OC(COCC1COc2ccccc2O1)CN1CCN(c2ccccn2)CC1 (stereo not drawn) | 75*! | i | -14 | 4% | -18% | -24
CC(=O)c1c(C)[nH]c(C(=O)OCC(=O)Nc2cc(Cl)ccc2[N+](=O)[O-])c1C | 21 | ? | 131 | 27% | ? | 59
CCOc1cc(NC(=O)CCl)c(OCC)cc1NC(=O)CCl | 2 | ? | -81* | -48% | -37% | -13
Cc1c(NC(=O)C(=O)/C=C(\O)c2ccc(Cl)cc2)c(=O)n(-c2ccccc2)n1C | 2 | i | -56* | 12% | -3% | -4
COc1ccc(CCNC(=O)c2nnn(CC(=O)Nc3ccccc3C)c2N)cc1OC | -1 | i | 253 | -24% | 3% | 15
C=CCn1c(CCC(=O)O)ccc1-c1ccccc1 | -6 | i | -77* | 2% | -18% | -26
COc1cc(C2CC(=O)c3c(ccc4ccccc34)N2)ccc1O (stereo not drawn) | 4 | i | -6 | 21% | 12% | 26
CCOC(=O)c1cc(-c2ccccc2)sc1NC(=O)CCN1C(=O)c2ccccc2C1=O | 7 | i | 3 | 9% | -6% | 1
COc1ccc(OC)c(Nc2nc(NCCO)c3ccccc3n2)c1 | 2 | ? | -89* | -20% | -15% | 31
O=C(Nc1cccc(Oc2ccccc2)c1)c1ccc(-n2cncn2)c2ccoc12 | 21 | 6.3µM* | 34 | nt | -24% | 99
Cc1ccc(-c2csc3ncnc(SCC(=O)O)c23)cc1 | -1 | i | 11 | 15% | -3% | -7
O=C(/C=C/c1ccco1)NC(=S)Nc1cccc(C(=O)O)c1 | -4 | i | 7 | -15% | 2% | -5
COc1ccccc1C(=O)N1CCN(Cc2ccc3c(c2)OCO3)CC1 | 3 | i | -57* | 6% | -10% | -25
Cc1ccc(C(=O)NC2CCN(Cc3ccccc3)CC2)cc1S(=O)(=O)N1CCOCC1 | -34 | i | 7 | -31% | -22% | -67*
CC(C)c1ccc(/C=N/NC(=O)c2nnn(-c3nonc3N)c2CSC2=NCCS2)cc1 | 0 | i | -87* | -37% | -11% | -20
SMILES | DRD3 agonist | S2 tox | IL1B secr inh | Integrin act MD | ATXN2 expr inh | D3 antag
COc1ccc(N2C(=O)CC(N3CCN(c4ccc(Cl)cc4)CC3)C2=O)cc1 (stereo not drawn) | 3 | i | -51* | 5% | -1% | 7
O=C(O)Cn1c(O)c(C2=c3ccccc3=NC2=O)sc1=O | 1 | i | 0 | -19% | -12% | ?
CCCCOc1ccc(S(=O)(=O)NC(=O)C2(C)CCN2C(=O)CCc2ccccc2)cc1 (stereo not drawn) | -3 | i | 15 | nt | 18% | -50*
CC(NC(=O)c1ccc2c(c1)OCO2)c1cccc(C(F)(F)F)c1 (stereo not drawn) | 1 | ? | 11 | -12% | -20% | -13
COc1ccc(NC(=O)CSc2nc(N)c(C#N)cc2C#N)cc1 | -29 | i | -3 | 17% | -7% | -27
CCCNC(=O)c1cc(S(=O)(=O)N2CCCCC2)c[nH]1 | 3 | i | 6 | -2% | 6% | 12
CC(C)OCC(O)CN1CCC(Cc2ccccc2)CC1 (stereo not drawn) | -8 | ? | 5 | 20% | nt | -5
CCCCCc1c(-c2ccccc2OC)ncn1CCc1ccccc1OC | -5 | nt | -95* | nt | -35% | 62
O=c1oc(-c2ccc([N+](=O)[O-])cc2)nc2ccc(O)cc12 | -8 | i | -68* | ? | 3% | -28
Cc1ccc(P(=O)(CO)c2ccc(C)cc2)cc1 | 21 | i | 0 | 22% | -1% | -9
O=C(O)/C=C\c1ccc(O)c(O)c1 | nt | i | nt | nt | nt | nt
O=C(O)CSCCC(=O)Nc1ccc(F)cc1 | 41* | i | 31 | 1% | 4% | -18
CCOc1ccc(NC(=O)COC(=O)CCC(=O)c2cccs2)cc1 | 2 | i | -15 | 12% | 5% | 12
CCN(CC)c1ccc(/C=C/c2ccc3ccc(OC)cc3[n+]2CC)cc1 | 0 | nt | -83* | -75% | nt | -11
COc1ccc(-c2noc(C3CCCN(C(=O)Nc4ccccc4)C3)n2)cc1 (stereo not drawn) | 4 | ? | -2 | -31% | -12% | -2
CCN1CCN(Cc2ccc(NC(=O)c3ccc(C)c(NC(=O)c4ccno4)c3)cc2C(F)(F)F)CC1 | -12 | i | -65* | -11% | -29% | ?
CCc1cc(C(=O)c2ccc(Br)cc2)c(NC(=O)CN(CC)CC)s1 | 2 | i | -7 | 20% | -29% | -62*
COc1ccc2sc(-c3ccc(N(C)C)cc3)c(C#CC(C)(C)O)c2c1 | 20 | nt | 17 | -17% | 8% | 23
CCc1cccc(OCCCCN(CC)CC)c1 | -25 | i | 3 | -11% | -18% | -73*
N#C/C(=C(/O)CN1CCCCC1)c1nc(-c2ccc(Cl)cc2)cs1 | -5 | i | 14 | 10% | 31% | -4
COc1ccc(OC)c(NC(=O)c2nc(-c3ccccc3)oc2C)c1 | 2 | ? | 26 | ? | nt | 20
